# HCMV antiviral: human cytomegalovirus inhibition. actives 4.5% (n = 410,000). HFF cells, HCMV-luciferase reporter, 72 h; hits give low values. activity change, negative = inhibition, % at 57.5 µM; in the data active = activity change below about -60%; inconclusive = no clear call, values can overlap the other calls; inactive = above about -39%; note: % is set by controls: 0 for no effect and ±100 for the full control effect
#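 HFF cells seeded 16 h at 37C, treated with compounds, infected with luciferase-reporter HCMV at MOI 1 PFU/cell; luciferase read at 72 h post infection, normalized to buffer-only and Salinomycin controls.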
# Sm TGR block: blocks Schistosoma mansoni thioredoxin glutathione reductase | purified TGR, DTNB reduction, TNB absorbance 405 nm | Q962Y6 | actives 3% (n = 360,000) | AID 485364 | Potency, µM (titrated, usually from 114 µM), for inactives: at the top dose activity change, negative = inhibition, most hits filed as inhibitors; note: potency is the fitted concentration of half-maximal effect; % is set by controls: 0 for no effect and ±100 for the full control effect; nearly all actives have a fitted effect of over 60% in size
#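 First, TGR (20 nM dispensed) and NADPH were mixed with compound. Second, a 15 min room-temperature incubation followed. Third, further NADPH and then DTNB were added to start the reaction. Finally, TNB absorbance was monitored kinetically.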
# Pf growth 48h: inhibits P. falciparum growth in the first generation, 48 h; P. falciparum luciferase growth in erythrocytes, 48 h; Potency, µM (highest dose often 28.7 µM), without a hit: top-dose activity change, negative = inhibition, usual class: inhibitors; actives 5.9% (n = 310,000); AID 504832; note: potency is the fitted concentration of half-maximal effect; % is set by controls: 0 for no effect and ±100 for the full control effect
#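 Cell-based growth assay: transgenic P. falciparum expressing firefly luciferase, cultured in red cells within RPMI 1640 containing 0.5% w/v Albumax, 24 mM bicarbonate and gentamycin. A drop in luciferase activity indicates inhibition.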
# SARS PLP yeast: inhibitors of SARS-CoV papain-like protease in yeast; S. cerevisiae expressing SARS-CoV PLpro, growth rescue; Potency, µM (top dose mostly 32.9 µM), for the others: top-dose activity, positive = growth rescue, hits mostly activators; actives 0.19% (n = 330,000); calls by dose curve; note: potency is the fitted concentration of half-maximal effect; 0% is about no effect; nearly all actives have a fitted effect of over 55% in size
# HCV inhibitor: blocks hepatitis C virus. Potency, µM (highest dose often 41.8 µM), for the others: at the highest dose activity change, negative = inhibition, hits mostly inhibitors. actives 3.4% (n = 340,000). Huh7.5.1 HCVcc-Cre infection, luciferase reporter, 44 h; note: potency is the fitted concentration of half-maximal effect; % is set by controls: 0 for no effect and ±100 for the full control effect
#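 Compounds are dispensed onto cells plated 4 h earlier at 1,000 per well, with HCVcc-Cre virus (about 0.5 moi) added next. Following 44 h of culture, luminescent signal is measured for 15 sec after 15 min with substrate at room temperature.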
# Pf growth 96h: P. falciparum growth inhibition at 96 hour, primary screen for plastid delayed-death inhibitors; actives 6.9% (n = 320,000); P. falciparum luciferase reporter growth, 96 h; Potency, µM (highest dose often 28.7 µM), inactives show at the highest dose activity change, negative = inhibition, most hits filed as inhibitors; AID 504834; note: potency is the fitted concentration of half-maximal effect; % is set by controls: 0 for no effect and ±100 for the full control effect
#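 P. falciparum expressing integrated firefly luciferase grown in erythrocytes (2% hematocrit, 0.05% parasitemia final) with compounds for 96 hours at 37 C, 5% CO2. Growth inhibition read as loss of luminescence after adding luciferase detection reagent.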
# * marks the source's active call; other numbers are inactive results; ? = inconclusive; / = not tested or not shown; ! = repeats disagree; [ ] = another dose, or the depositor's remark. Compounds with a hit are over-represented: about 15% of the library has one in this group of screens. Unless noted, calls come from the whole dose curve; as a rule, active = well fitted curve in the direction sought with a large enough effect; inconclusive = small, poorly fitted or top-dose-only effect, or another doubt; inactive = no such curve, though single readings can be large; an effect the other way counts as inactive or inconclusive.
SMILES,HCMV antiviral,Sm TGR block,Pf growth 48h,SARS PLP yeast,HCV inhibitor,Pf growth 96h
Nc1nn(-c2ccccc2)nc1C(=O)OCc1ccccc1Br,29.9,18.5%,/,/,/,/
Cc1ccc(-c2cc(C(F)F)n3ncc(C(=O)N4CCN(c5cccc(C)c5C)CC4)c3n2)cc1,88.1,-32.1%,-15.1%,/,31.6µM*,-9.3%
CCc1nnc(NC(=O)c2ccc(Cl)nc2)s1,92.0,3.5%,26.5%,-0.6%,-4.5%,60.6%
CCCCn1c(SCC(=O)Nc2cc(C(F)(F)F)cc(C(F)(F)F)c2)nnc1C(CC)N(C)C (centres undefined),-88.4*,-3.2%,?,13.6%,?,?
CCc1nnc(NC(=O)c2cc(Cl)ccn2)s1,48.1,-24.8%,?,17.6%,-16.0%,5.86µM*
COc1ccc(CCNC(=O)c2cc3c(=O)n4ccccc4nc3n(C3CCCCC3)c2=N)cc1OC,5.5,-7.2%,?,4.2%,-13.6%,10.4µM*
CC(=O)Nc1ccc(Nc2c(CCC(C)C)c(C)c(C#N)c3nc4ccccc4n23)cc1,-10.3,-4.5%,/,/,/,/
CCCCCCSc1nc(O)c(C2OC(=O)c3c2ccc(OC)c3OC)c(=O)n1-c1ccccc1 (centres undefined),-15.7,12.6µM*,/,3.1%,34.2%,-24.3%
O=C(/C=C/Sc1ccccc1)c1ccccc1,-83.3*,10µM*,/,-25.3%,?,?
COc1ccc(N=Nc2n(C)c3ccccc3[n+]2C)cc1,/,5.01µM*,0.738µM*,-3.1%,/,0.522µM*
O=C(CCNS(=O)(=O)c1ccc(Cl)cc1)OCC(=O)N1CCN(C(=O)c2ccco2)CC1,18.3,-16.9%,6.0%,-2.1%,27.4%,11.9%
COc1ccc(-c2csc3ncnc(Sc4nnnn4C)c23)cc1,-92.4*,/,/,-20.4%,/,/
COC(=O)[C@]1(C)N[C@H](CN(C)C(=O)Nc2ccc(Cl)cc2)[C@@H]2C(=O)N(Cc3ccccc3)C(=O)[C@@H]21,1.6,/,/,-1.6%,17.1%,/
CCN1C(=O)[C@H]2[C@@H](c3ccc(OC)cc3)N[C@]3(CCCN(CC4CCCCC4)C3=O)[C@H]2C1=O,15.1,/,/,/,/,/
COc1ccccc1N(CC(=O)NCCSCc1ccc(C)cc1)S(=O)(=O)c1ccccc1,-15.4,-1.1%,?,-2.0%,12.6µM*,-13.9%
Cc1cc(C)cc(NC(=O)c2cc(S(=O)(=O)N3CCCC3)ccc2F)c1,-39.0,-0.3%,/,/,/,/
O=C(NNC(=S)NC1CCCCC1)c1ccccc1O,-39.1,1.1%,39.3%,?,?,2.33µM*
Cc1cc(C)n2nc(-c3sccc3-n3cccc3)cc2n1,25.8,3.9%,30.5%,5.0%,-18.6%,36.3%
CCOc1ccc2[nH]c3c(N4CCN(c5ccccn5)CC4)ncnc3c2c1,?,-9.5%,?,-6.3%,1µM*,-5.0%
COc1cc(N=C2C(=O)N3c4c(cccc42)C(C)=CC3(C)C)cc(OC)c1,-8.1,-0.2%,?,-14.8%,-13.3%,?
O=C1/C(=C/c2ccccc2)CCc2ccc(Cl)nc21,-62.9*,/,/,/,?,/
CC(C)NC(=O)c1ccc(Cn2c(=O)c3cccn3c3cccnc32)cc1,?,-0.8%,/,/,/,/
CCc1cccc(N(C)C(N)=Nc2cccc3ccccc23)c1,2.9,-22.2%,13.5µM*,-0.7%,-2.5%,9.53µM*
Cc1ccc(OC(=O)c2ccc(Cl)c([N+](=O)[O-])c2)cn1,46.5,50.1µM*,3.6%,-0.8%,?,?
CCCc1c(C)[nH]c2ccc(C(=O)O)cc2c1=S,29.4,?,20.9%,2.0%,10.6%,-2.9%
O=C(CN1CCN(c2ccccn2)CC1)N1c2ccccc2CCc2ccccc21,-19.5,-10.4%,14.7µM*,-9.4%,-22.4%,?
N#Cc1c(-n2ncnc2-c2cccc(Cl)c2)sc2c1CCCCC2,-1.4,-10.8%,/,/,/,/
CCC1=C(OC(=O)N(CC)CC)N2C(=O)OC(=NCC(=O)OC)[C@]2(Cc2ccccc2)[C@H]2C1=CC[C@H]1C(=O)NC(=O)[C@H]12,-8.2,6.2%,?,0.4%,28.0%[8.37 µM],?
